Source: PubChem BioAssay (National Center for Advancing Translational Sciences (NCATS))
Rows were chosen to be rich in hits. Some 1% of all compounds tested hit in one or more screens of this group.
hERG WT inh: KCNH2 (human, wildtype) channel inhibition; Q12809; U2OS, BacMam KCNH2, thallium flux FluxOr; active compounds read low; activity change, % at 1.84 µM; hit rate 0.37% among 340,000; AID 720551;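 active = maximum activity change below -70%; inconclusive = maximum activity change between -70% and -50%; inactive = maximum activity change above -50%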; note: % is set by controls: 0 for no effect and ±100 for the full control effect
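U2OS cells transduced with wild-type KCNH2 virus are loaded with FluxOr dye for 45 min, and thallium flux is measured in kinetic reads before and after stimulation buffer. Rate constants are normalized to DMSO controls.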
TRPML1 inh: human mucolipin-1 channel inhibition; TRPML1-inducible cells, Ca2+ dye fluorescence, FDSS; active compounds read low; inhibition of EC80 agonist-evoked calcium signal; activity change, negative = inhibition, % (no concentration beside the values); hit rate 0.02% among 390,000; AID 624415; in the data active = activity change below about -50%; inconclusive = between about -30% and that limit;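 note: stimulus is agonist 54-4 at its EC80 concentration; % is set by controls: 0 for no effect and ±100 for the full control effect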
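TRPML1-DL cells, Tet-induced overnight (~16 h, 37 °C) at 1,500 cells/well, were loaded with Ca8 no-wash dye plus quencher for 45-90 min at room temperature. Compounds were pinned during FDSS kinetic reading; agonist 54-4 at EC80 (4 uM final) then added.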
TSG101-PTAP inh: blocks PTAP/TSG101 interaction to inhibit HIV-1 budding; 340,000 tested, under 10 active; Potency, µM (titrated, usually from 115 µM), for inactives: at the top dose activity change, negative = inhibition, most hits filed as inhibitors; Fluorescence polarization, FITC-PTAP peptide / Tsg101 binding; Q99816; active = well fitted inhibition curve with a large enough effect in the main read-out, with a control signal flat, not every such curve was filed as active; inconclusive = small, poorly fitted or top-dose-only effect, or effect the other way, or a change in a side signal; inactive = no such curve, though single readings can be large or run the other way; note: potency is the fitted concentration of half-maximal effect; % of control where 0% means no effect
Target sequence (Q99816 whole entry, looked up): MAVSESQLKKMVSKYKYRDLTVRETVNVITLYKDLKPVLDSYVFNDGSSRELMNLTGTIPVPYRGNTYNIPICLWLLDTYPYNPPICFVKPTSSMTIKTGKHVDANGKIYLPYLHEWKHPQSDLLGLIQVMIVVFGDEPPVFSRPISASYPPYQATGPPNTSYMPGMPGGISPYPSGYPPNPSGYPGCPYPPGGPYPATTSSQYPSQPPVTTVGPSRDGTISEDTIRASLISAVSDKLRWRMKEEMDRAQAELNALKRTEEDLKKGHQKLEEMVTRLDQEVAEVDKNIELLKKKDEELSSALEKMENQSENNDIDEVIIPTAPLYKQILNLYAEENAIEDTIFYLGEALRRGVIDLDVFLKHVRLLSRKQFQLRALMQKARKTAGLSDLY
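Steps: Tsg101 binding domain dispensed (10 uM final), compounds pinned in DMSO, FITC-labeled PTAP-motif peptide added (50 nM final); after 20 min binding at room temperature, polarization measured.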
KCNH2 3.1 block: blocks the human KCNH2 3.1 channel isoform; hit rate 0.95% among 340,000; U2OS KCNH2 3.1, thallium flux FluxOr; active compounds read low; activity change, % (tested at about 1.8 µM); AID 720553;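 active = maximum activity change below -70%; inconclusive = maximum activity change from -70% to -50%; inactive = maximum activity change above -50%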;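 note: thallium influx rate constant from kinetic fluorescence after stimulation buffer; % is set by controls: 0 for no effect and ±100 for the full control effect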
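Kinetic fluorescence (2 min after stimulation buffer) measures Tl+ influx through KCNH2 3.1 expressed by viral transduction in U2OS cells; the rate constant is normalized against DMSO controls serving as positive and negative references.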
TRPML1 ag: activates the human TRPML1 channel. Q9GZU1. TRPML1-expressing cells, Ca2+ dye fluorescence, FDSS. activation, % (concentration not given with the values). hit rate 0.12% among 410,000. AID 624414; in the data active = activation above about 50%; inconclusive = mostly about 30% to 49%; note: 0% is about no effect
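Calcium fluorescence on an FDSS kinetic reader gave the read-out. Tet-induced TRPML1-DL cells were plated overnight, dye-loaded (Ca8 with quencher, 45-90 min, room temperature, dark), then read 110 s after compound addition, and again 110 s after 4uM final 54-4 (EC80).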
GRP78 ERSR act: induces the endoplasmic reticulum stress response in human glioma cells. U87-MG GRP78 promoter luciferase reporter, 16 h. Potency, µM, for the others: top-dose activation, hits mostly activators. hit rate 0.02% among 420,000; active = well fitted activation curve with a large enough effect; inconclusive = small, poorly fitted or top-dose-only effect; inactive = no such curve, though single readings can be large or run the other way; note: potency is the fitted concentration of half-maximal effect; series mostly up to about 76 µM; % of control where 0% means no effect; nearly all actives have a fitted effect of over 35% in size
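Stably transfected U87-MG glioma cells carrying a GRP78-based luciferase sensor; 16 h compound incubation. Luminescence end-point read 10 min after Bright-Glo addition at room temperature.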
The depositor's hits bear a star.

Screening COc1ccccc1C1CN(Cc2cccc(O)c2)Cc2ccccc2O1 (stereo not drawn) returned GRP78 ERSR act -6.3%.
For Cc1ccc(S(=O)(=O)N(C)c2ccc(OCC(=O)OCc3nnc(-c4ccccc4)o3)cc2)cc1 the results were hERG WT inh 68.5, TRPML1 inh -7.2, TSG101-PTAP inh -1.0%, KCNH2 3.1 block -88.4*, TRPML1 ag 1.7 and GRP78 ERSR act -2.6%.
Cc1cc(N/C=C\c2nnnn2-c2ccc(F)cc2)no1 was read as hERG WT inh -120.8*, TRPML1 inh 3.9, TSG101-PTAP inh -3.5%, KCNH2 3.1 block 5.5, TRPML1 ag 1.6 and GRP78 ERSR act 1.4%.
For Cc1ccc(C)c(CN2C[C@H](Sc3nc4ccccc4[nH]3)C[C@H]2C(=O)N2CCCN(C)CC2)c1 the results were GRP78 ERSR act -5.1%.
`CCCS(=O)(=O)NCc1c(C)ncc2c1CCN(C(=O)c1cccc(Cl)c1F)C2` gave GRP78 ERSR act 4.6%.
For O=C(NCCc1ccccn1)C1CC12CCN(C(=O)c1ccc(F)cc1Cl)CC2 (stereo not drawn) the results were GRP78 ERSR act -3.0%.
For CCOCCCN(C)C1CCN(C(=O)c2oc3ccccc3c2NC(=O)Cc2ccc(F)cc2)CC1 the results were hERG WT inh -107.5*, TRPML1 inh -1.1, TSG101-PTAP inh 0.5%, KCNH2 3.1 block -82.9*, TRPML1 ag -0.6 and GRP78 ERSR act -2.5%.
For Cn1c(CCNC(=O)C2CC23CCN(C(=O)C2=CCCC2)CC3)nc2ccccc21 (stereo not drawn) the results were GRP78 ERSR act -1.7%.
For CC(C)(O)C#Cc1ccc(CN2CCc3nnc(CNC(=O)c4cccc(F)c4)n3CC2)cc1 the results were GRP78 ERSR act -4.0%.
O=C(Nc1ccc(Oc2ccccc2)cc1)C1CCN(c2c3c(nc4ncnn24)CCC3)CC1 was read as hERG WT inh -13.4, TRPML1 inh 4.2, TSG101-PTAP inh -13.5%, KCNH2 3.1 block -98.5*, TRPML1 ag 3.6 and GRP78 ERSR act 2.1%.
Screening CC(C)Cc1ccc(CN2CCC(n3nccc3NC(=O)C3CCCC3)CC2)cc1 returned hERG WT inh -73.2*, TRPML1 inh -14.6, TSG101-PTAP inh -1.1%, KCNH2 3.1 block -103.0*, TRPML1 ag -0.4 and GRP78 ERSR act -3.8%.
For Cc1cc(C)cc(NC(=S)N2CCC(NC(=O)C3CC3)CC2)c1 the results were hERG WT inh -95.4*, TRPML1 inh -9.6, TSG101-PTAP inh 2.0%, KCNH2 3.1 block -10.6, TRPML1 ag 0.1 and GRP78 ERSR act 4.8%.
Screening COc1ccc(C(=O)Oc2cc(C(=S)N3CCOCC3)ccc2OC)cc1 returned hERG WT inh -140.4*, TRPML1 inh 94.7, TSG101-PTAP inh 0.1%, KCNH2 3.1 block -160.6*, TRPML1 ag 0.2 and GRP78 ERSR act -1.1%.
For CC1CCN(c2ccc([N+](=O)[O-])cc2C(=O)O)CC1 the results were hERG WT inh -132.6*, TRPML1 inh 67.9, TSG101-PTAP inh -0.9%, KCNH2 3.1 block -177.8*, TRPML1 ag -0.2 and GRP78 ERSR act -4.8%.
Screening CN1CCN(c2nc(NCCOC34CC5CC(CC(C5)C3)C4)nc(OCC(F)(F)F)n2)CC1 returned hERG WT inh 24.2, TRPML1 inh 0.9, TSG101-PTAP inh -1.9%, KCNH2 3.1 block -71.2*, TRPML1 ag 1.1 and GRP78 ERSR act -4.8%.
Screening CCN(CC)CCSc1nc2ccccc2n1Cc1ccccc1 returned hERG WT inh inconclusive, TRPML1 inh 27.1, TSG101-PTAP inh -3.4%, KCNH2 3.1 block -75.3*, TRPML1 ag -0.5 and GRP78 ERSR act 1.3%.
`Cc1c(C(=O)N(C)C)c2ccc(Cl)cc2n1O` gave hERG WT inh -0.4, TRPML1 inh -2.1, TSG101-PTAP inh -2.8%, KCNH2 3.1 block -107.3*, TRPML1 ag 2.0 and GRP78 ERSR act 1.1%.
CN(CCO)C(=O)c1cn(C2CCCN(Cc3cccc4ccccc34)C2)nn1 (stereo not drawn) was read as GRP78 ERSR act -2.6%.
For COC(=O)c1c(OCc2ccccn2)cc(=O)n2c1CCN(C(=O)c1cc(C(C)C)nn1C)CC2 the results were GRP78 ERSR act -2.0%.
